Screens as filed in PubChem.
Anthrax LF prot: inhibitors of Bacillus anthracis lethal factor protease; P15917; multiplex microsphere protease cleavage assay, LF; inhibition, % at 10 µM; 0.12% of 360,000 active; further: plate controls were buffer without enzyme for full effect and enzyme alone for no effect
Autofluor counter: compound fluorescence in toxin protease inhibitor counterscreen | 3.1% of 360,000 active | compound autofluorescence counterscreen, microsphere flow cytometry; stronger effect = higher value | fluorescence intensity (test concentration not listed) | AID 624483; in the data active means fluorescence intensity above about 16000; inconclusive means no clear call, values can overlap the other calls
SARS 3CLpro inh: SARS-CoV 3CLpro protease inhibition; P0C6X7; recombinant SARS-CoV 3CLpro, quenched FRET peptide cleavage; inhibition, % at 6 µM; 0.14% of 290,000 active; AID 1706; in the data active means inhibition above about 12%
BoNT-A LC inh2: inhibitors of Botulinum neurotoxin A light chain protease; multiplex microsphere protease substrate cleavage, flow cytometry; inhibition, % at 10 µM; 0.17% of 360,000 active; further: plate controls were buffer without enzyme for full effect and enzyme alone for no effect
BoNT-F LC inh: BoNT F light chain protease inhibition; Multiplex microsphere protease cleavage assay, flow cytometry; inhibition, % at 10 µM; 0.22% of 360,000 active; in the data active means inhibition above about 35%, passing the limit was not always enough; inconclusive means no clear call, values can overlap the other calls; further: plate controls were buffer without enzyme for full effect and enzyme alone for no effect
CCHFV vOTU inh: CCHFV vOTU protease inhibition | Pep-AMC fluorescence | inhibition, % at 11.5 µM | 0.55% of 370,000 active; in the data active means inhibition above about 30%; further: 0% = vehicle wells with enzyme and 100% = no enzyme wells
* marks the source's active call; other numbers are inactive results; ? = inconclusive; · = no result given. An excerpt weighted towards active compounds, which were near 3.9% of everything screened. Unless noted, no stated cut-off is given here; in the data, active means inhibition above about 30%; inconclusive means no clear call, values can overlap the other calls; inactive means below that.

SMILES	Anthrax LF prot	Autofluor counter	SARS 3CLpro inh	BoNT-A LC inh2	BoNT-F LC inh	CCHFV vOTU inh
CC(=O)c1cc(-c2ccccc2)n(CC(=O)NCc2ccccc2)c1C	·	·	·	·	·	5
Cc1nnc2n1N=CC=C(C(C)(C)C)S2	-13	23527*	1	-2	-3	0
Cc1ccc(S(=O)(=O)c2cc3c(=O)n4ccccc4nc3n(C)c2=N)cc1	-6	18992*	4	5	5	-19
CCOc1ccc(-c2nc(S(=O)(=O)c3ccccc3)c(NC)o2)cc1	-5	5222	4	-1	-4	7
C/C(=N/NC(=O)Cc1cccs1)c1cccc([N+](=O)[O-])c1	·	·	·	·	·	2
NC(=O)c1c(N)[nH]c(C(=O)c2ccccc2)c1-c1ccc(Br)cc1	·	·	·	·	·	11
CCCCCCC(C)OC(=O)c1ccccc1C(=O)O (centres undefined)	12	3516	3	1	35*	-2
O=C(NCc1ccc2c(c1)OCO2)C1CCN(c2ncccn2)CC1	0	21984*	2	?	0	1
CCCOc1ccc(OCCNC2CCCC2)cc1	0	20118*	7	0	0	-4
COC(=O)c1cc2c(c3c4cc(F)ccc4n(S(=O)(=O)c4ccc(OC)cc4)c13)C(=O)N(C)C2	·	·	·	·	·	4
CCOC(=O)c1[nH]c(C)c(C(=O)NCCCOC(C)C)c1C	-1	21373*	-1	-4	-5	-2
NC(=O)Cn1c(=O)n(CCc2ccccc2)c(=O)c2c3c(sc21)CCCC3	-3	16478*	0	-1	-5	-1
COc1ncnc2c1oc1nc(CC(C)C)c3c(c12)CC(C)(C)OC3	-5	23399*	1	0	-2	1
O=C(N/C(=C\c1ccccc1)C(=O)N1CCOCC1)c1ccccc1Cl	-33	42511*	2	-142	-223	6
O=C1CC(N2CCN(c3ccccn3)CC2)C(=O)N1c1ccc(F)cc1 (centres undefined)	-10	3392	-2	-1	-4	-13
O=C(Nc1cccc(O)c1)c1cccc(C(=O)Nc2cccc(O)c2)c1	-4	4721	-2	-9	?	-5
O=C(c1cccc(C(F)(F)F)c1)N1CC[C@H]2[C@H](CCCN2Cc2ccc(F)cc2)C1	·	·	·	·	·	5
CSc1ccccc1C(=O)NCCCOC(C)C	0	21738*	8	4	1	·
O=C1CSC(c2ccccc2)N1Cc1ccccc1 (centres undefined)	-32	16347*	3	-39	?	-11
CCCn1c(NC(=O)c2ccccc2)nc(Cc2ccccc2)c1-c1ccc(OC)cc1	·	·	·	·	·	6
CS(=O)(=O)c1ccc(OCCCN2CCC(C(O)(c3ccccc3)c3ccccc3)CC2)cc1	·	·	·	·	·	-9
CC(C)CSc1ncnc2c1oc1nc3c(cc12)COC(C)(C)C3	2	20132*	0	-1	-3	15
O=C(NCc1ccccc1)C(c1ccco1)N1CCN(CCN2CCOCC2)CC1 (centres undefined)	·	·	·	·	·	-1
CN(C)C(=O)Cn1c(=O)n(C)c2ccccc21	-1	22347*	3	2	1	-12
CC(C)(C)N1Cc2nnn(CC3CCCCC3)c2-c2cc(F)ccc2S1(=O)=O	·	·	·	·	·	7
SMILES	Anthrax LF prot	Autofluor counter	SARS 3CLpro inh	BoNT-A LC inh2	BoNT-F LC inh	CCHFV vOTU inh
COc1cc(-c2ccc(NC(C)=O)c(OC)c2)ccc1NC(C)=O	5	?	2	-3	?	-3
Cc1ccc(-c2cc(-c3ccco3)c3c(N)c(C(=O)NN)oc3n2)cc1	-11	4125	4	0	-22	11
O=C(Nc1ccccc1-c1ccccc1NC(=O)c1ccco1)c1ccco1	0	3324	-1	0	1	11
COC(=O)c1ccc(C2SCC(=O)N2Cc2ccccc2)cc1 (centres undefined)	-8	3668	4	2	9	·
COC(=O)c1cc2c(c3c4cc(OC)ccc4n(C(=O)c4ccccc4)c13)C(=O)N(C1CCCCC1)C2	·	·	·	·	·	3
O=C(CN1C(=O)CC(c2ccco2)Sc2ccccc21)Nc1ccc2c(c1)OCCO2 (centres undefined)	3	13764	2	0	-10	1
O=C1C2ON(c3ccccc3)C(c3ccncc3)C2C(=O)N1c1ccccc1 (centres undefined)	2	20412*	-2	-2	-3	-1
Cc1ccc(CNC(=O)C2CC=CCC2C(=O)O)cc1 (centres undefined)	-11	3186	2	-2	24	8
CC(C)(C)NC(=O)CN(Cc1cccs1)C(=O)CN1C(=O)C(=O)c2ccccc21	-4	3311	6	0	5	2
CCOc1cc(/C=C2/NC(=O)N(Cc3ccccc3F)C2=O)ccc1O	-2	4719	-8	0	-14	16
O=S(=O)(NCc1ccccc1)c1cccc(S(=O)(=O)N2CCOCC2)c1	-1	21829*	5	2	4	4
CC(NCc1ccc(Cl)cc1Cl)C(O)c1ccccc1 (centres undefined)	-1	7170	-2	0	-2	-6
CCc1ccc(C(C)NC(=O)Cn2cnc3c(=O)n(C)c(=O)n(C)c32)cc1 (centres undefined)	-1	16189*	2	0	0	-2
CCN(CC)C(=O)c1ccc(NC(=O)Cn2nc(C)c3ccccc3c2=O)cc1	-4	22310*	0	?	3	0
CCC(CO)Nc1cccc2c1S(=O)(=O)N(Cc1cn(Cc3cccc(C(F)(F)F)c3)nn1)Cc1ccccc1O2 (centres undefined)	·	·	·	·	·	15
Cc1cc(C)cc(NC(=O)CSc2nnc(-c3ccccc3Br)o2)c1	-2	21943*	-3	1	1	6
O=C(NCc1ccco1)c1noc2c1CCCC2	0	11017	-4	0	2	-7
CC(=O)N1CCN(c2ccc(N3CCN(C(C)=O)[C@H](C)C3)c(C)c2)[C@H](C)C1	·	·	·	·	·	3
COCCNCc1ccccc1	0	24425*	1	-3	-4	-8
COc1cc(-c2nc(-c3ccccc3)c(-c3cccs3)[nH]2)cc(OC)c1OC	0	11656	7	-1	-4	-21
Cc1cc2c(cc1C)N(C(=O)CSC1=NCCS1)C(C)(C)c1ssc(=S)c1-2	-5	21080*	1	-2	-6	18
CC(C)(C)NC(=O)CN(Cc1cccs1)C(=O)C1COc2ccccc2O1 (centres undefined)	0	23568*	-6	-1	-1	5
COC(=O)c1cn(-c2ccc(F)cc2)c(=O)c2ccccc12	3	4520	2	2	7	3
Cc1ccc(OCC(=O)Nc2cccc(-c3nnc(-c4ccccc4)o3)c2)c(C)c1	-3	21189*	-6	?	3	-2
O=C(c1ccccc1)N1CCCC(C(=O)N2CCCCCC2)C1 (centres undefined)	-3	24585*	3	-3	-6	-2
Cc1cccc(C)c1OCCCCc1c(C)n[nH]c1C	-8	22821*	-3	0	-5	-7
CC(CCc1ccccc1)NC(=O)c1ccc(NC(=O)c2cccc(Br)c2)cc1 (centres undefined)	-5	2526	-1	0	-5	11
C=CC[C@@H]1NN2C(=O)[C@@H](CCCC)[C@@H]3c4ccccc4C=NN3[C@@H]2c2ccccc21	·	·	·	·	·	-2
